About 2,000 (0.91%) of roughly 220,000 compounds were called active. About 2% were inconclusive and are not listed. No stated cut-off is given here; in the data, inconclusive means inhibition above about 80% without an active follow-up result; inactive means below that; test concentration not stated here. Only a sample is shown. Measured potencies and affinities stand elsewhere.
Experiment: M. tuberculosis H37Rv growth inhibitors, H37Rv strain (AID 1626);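 further: bacteria incubated seven days before Alamar blue readout; 0% = bacteria only wells and 100% = bacteria with antibiotic wells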
Settings: hits give high values, concentration not given here

| Compound | inhibition |
| --- | --- |
| Cc1ccc(C)c(-c2cc(C(=O)Nc3cccc(C(=O)O)c3)c3ccccc3n2)c1 | 2.58% (inactive) |
| COc1ccc(/C=C/C2=NN(Cc3ccccc3)C(=O)CC2)cc1 | -0.13% (inactive) |
| Cc1cc(N2CCN(C)CC2)nc(-c2ccccc2O)n1 | -1.49% (inactive) |
| O=C(COc1ccccc1)Nc1cccc(-c2nnc(-c3ccccc3)o2)c1 | 14.9% (inactive) |
| CCOc1ccc(-c2nc3ccccc3c(=O)o2)cc1 | 3.93% (inactive) |
| CC(C)C(=O)Nc1cccc(-c2nc3ccccc3c(=O)o2)c1 | 0.23% (inactive) |
| O=C(Nc1ccc(-c2nc3cc(Cl)ccc3c(=O)o2)cc1)c1ccco1 | 9.67% (inactive) |
| O=C(Nc1ccc2nc(-c3ccccc3)oc2c1)c1ccco1 | -2.22% (inactive) |
| Cc1cccc(OCC(=O)Nc2cccc(-c3nnc(-c4ccccc4)o3)c2)c1C | 3.74% (inactive) |
| COc1ccc(-c2nc3ccccc3c(=O)o2)cc1OC | 12.4% (inactive) |
| CCC(=O)Nc1ccc(-c2nnc(-c3ccccc3)o2)cc1 | 5.07% (inactive) |
| O=C1CC(c2ccc(Br)cc2)NC(c2ccc(Br)cc2)C1c1ccccc1 (configuration not stated) | 15.2% (inactive) |
| Nc1cc(-c2ccccc2)nn1S(=O)(=O)c1ccc(Br)cc1 | 12.3% (inactive) |
| COc1cc(SC)ccc1C(=O)Nc1ccc(C)cc1C | 2.28% (inactive) |
| Cc1onc(-c2ccccc2)c1C(=O)N1CCN(C)CC1 | -7.83% (inactive) |
| Cc1cc(C(=O)N/N=C2\CC(=O)c3ccccc32)c(C)n1-c1ccccc1 | -0.53% (inactive) |
| COc1ccc(/C=N/NC(=O)CC2N=C(Cc3ccccc3)NNC2=O)cc1OC (configuration not stated) | -1.24% (inactive) |
| O=C(Oc1c(Cl)cc(Cl)c2ccccc12)N1CCCCC1 | 11.7% (inactive) |
| NC(=O)CCC(NC(=O)c1ccc(Cl)cc1)C(=O)O (configuration not stated) | 2.33% (inactive) |
| COc1ccc(NC(=O)CCN2C(=O)[C@@H]3[C@H](C2=O)[C@H]2C=C[C@@H]3C2)cc1 | -1.56% (inactive) |
| CC(=O)Nc1cccc(-c2nc3ccccc3c(=O)o2)c1 | 9.37% (inactive) |

| Compound | inhibition |
| --- | --- |
| O=C(Nc1ccc(-c2nc3ccccc3o2)cc1)c1ccc(N2C(=O)C3C4C=CC(C4)C3C2=O)cc1 (configuration not stated) | 3.15% (inactive) |
| COc1ccc(-c2nc3ccccc3c(=O)o2)cc1 | 11.6% (inactive) |
| O=C1C2C3C=CC(C3)C2C(=O)N1c1ccc(-c2nc3ccccc3o2)cc1 (configuration not stated) | 0.58% (inactive) |
| CC(C)(C)C(=O)Nc1cccc(-c2nc3ccccc3c(=O)o2)c1 | 70.7% (inactive) |
| CCCC(=O)Nc1cccc(-c2nc3ccccc3o2)c1 | 5.23% (inactive) |
| COc1ccc(C2C(Oc3ccccc3)C(=O)N2c2ccc(C)c(C)c2)cc1OC (configuration not stated) | 4.9% (inactive) |
| Fc1ccc(CNC(=S)NC2CCCC2)cc1 | 2.21% (inactive) |
| CCc1cc(C(=O)OC)c(NC(=O)CC2SC(N)=NC2=O)s1 (configuration not stated) | 3.51% (inactive) |
| CC(=O)N1CCN(c2ccc(N=Cc3c(O)n(-c4ccc(Cl)cc4)c(=O)[nH]c3=O)cc2)CC1 | -7.57% (inactive) |
| COc1ccccc1CCc1nnc(CCC(=O)NC(C)Cc2cccc(C)n2)o1 (configuration not stated) | -7.73% (inactive) |
| CCOc1cc(/C=C2\SC(=N)N(c3nonc3N)C2=O)ccc1OCC(N)=O | 4% (inactive) |
| CCOc1cc(/C=C2\SC(=N)N(c3nonc3N)C2=O)ccc1OCCN1CCOCC1 | 4.53% (inactive) |
| COc1cc(/C=C2\SC(=N)N(c3ccc(F)cc3)C2=O)ccc1O | 7.97% (inactive) |
| COc1ccc(/C=C2\SC(=N)N(c3ccc(F)cc3)C2=O)cc1OC | -3.05% (inactive) |
| CCN1C(c2ccccc2)=C(c2ccccc2)S/C1=C\C=C1/SC(=S)N(C)C1=O | 3.07% (inactive) |
| Cc1cccnc1-n1c(CN2C(=O)c3ccccc3C2=O)nc2ccccc2c1=O | -3.32% (inactive) |
| CCOC(=O)c1c(CSC(=N)N)n(-c2ccccc2)c2cc(Br)c(OC(C)=O)cc12 | -0.53% (inactive) |
| CCOC(=O)c1c(CSC(=N)N)n(C)c2cc(Br)c(OC(C)=O)cc12 | 1.34% (inactive) |
| O=C(CN=C1NS(=O)(=O)c2ccccc21)OCC(=O)c1cc(F)ccc1F | -7.99% (inactive) |
| c1coc(-c2nnc3sc(Cc4cccs4)nn23)c1 | -0.74% (inactive) |
| C1CCC(c2nn3c(-c4n[nH]c5c4CCC5)nnc3s2)CC1 | 9.35% (inactive) |

| Compound | inhibition |
| --- | --- |
| c1ccc(-c2nnc3sc(Cc4cccs4)nn23)cc1 | 15.9% (inactive) |
| Clc1ccccc1-c1nnc2sc(CCc3ccccc3)nn12 | 5.64% (inactive) |
| c1ccc(OCc2nn3c(-c4ccncc4)nnc3s2)cc1 | -8.19% (inactive) |
| c1ccc(CCc2nn3c(-c4ccncc4)nnc3s2)cc1 | -0.85% (inactive) |
| c1csc(Cc2nn3c(-c4ccncc4)nnc3s2)c1 | -11.8% (inactive) |
| c1ccc(OCc2nn3c(-c4ccccn4)nnc3s2)cc1 | -10.6% (inactive) |
| O=C(OCc1nc2ccccc2s1)c1cnccn1 | -4.85% (inactive) |
| O=C(c1ccc(=O)[nH]n1)N1CCc2ccccc2C1 | 5.26% (inactive) |
| COC(=O)CCSCC(=O)Nc1nnc(C)s1 | -2.82% (inactive) |
| CCN(CC)C(=O)CSc1nnc(-c2ccc(F)cc2)n1N | 3.27% (inactive) |
| CC(=O)Oc1ccc(C(=O)Nc2cccc(C(=O)c3cccc(NC(=O)c4ccc(OC(C)=O)cc4)c3)c2)cc1 | 74.4% (inactive) |
| COC1=CC(=O)CC(C)C12Oc1cc(OC)cc(OC)c1C2=O (configuration not stated) | -7.12% (inactive) |
| COCCNC(=O)/C(C#N)=C\c1ccc(CNS(=O)(=O)c2ccccc2)o1 | -0.59% (inactive) |
| O=C1c2ccccc2C(O)(c2ncc[nH]2)N1CCc1ccccc1 (configuration not stated) | -2.48% (inactive) |
| OCCN1CCN(c2nc(NCc3ccco3)c3ccccc3n2)CC1 | -2.39% (inactive) |
| COc1ccccc1Nc1nc(NCc2ccco2)c2ccccc2n1 | 83.7% (inactive) |
| OCCNc1nc(N2CCN(Cc3ccccc3)CC2)nc2ccccc12 | -8.82% (inactive) |
| c1ccc(CNc2nc(NCc3ccco3)nc(N3CCOCC3)n2)cc1 | 10.6% (inactive) |
| c1ccc2c(NCC3CCCO3)nc(N3CCCCC3)nc2c1 (configuration not stated) | 1.41% (inactive) |
| Clc1nc(NCc2ccco2)nc(N2CCCCC2)n1 | 5.51% (inactive) |

From PubChem BioAssay AID1626 (SRMLSC, 2009)
